# “And” between values parts separate entries of the source, which are not always exact repeats. Equal values may be shown once. The source made the active and inactive calls. The calls were made as follows: active = hit-call score of the fitted dose curve at least 0.9, where 1 is the maximum; inactive = score below 0.9.
# Key:
# [1] = read-out: Monocyte Chemoattractant Protein-1 (MCP1), CCL2 (gene 6347); test: BSK_IMphg_MCP1: BioMAP Diversity Plus: IMphg Assay for Monocyte Chemoattractant Protein-1 (MCP1) Biomarker Activity (AID 2284253); settings: primary human endothelial cells with macrophages
# In short: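 Human venular endothelial cells co-cultured with macrophages; MCP-1 measured by ELISA 24 hours post-dose and fitted against DMSO. Cytotoxicity monitored by SRB total-protein staining in parallel cultures.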
# [2] = read-out: Macrophage Inflammatory Protein-1 Alpha (MIP1a), CCL3 (gene 6348); test: BSK_IMphg_MIP1a: BioMAP Diversity Plus: IMphg Assay for Macrophage Inflammatory Protein-1 Alpha (MIP1a) Biomarker Activity (AID 2284255); settings: primary human endothelial cells with macrophages
# In short: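 Co-culture of human venular endothelial cells and macrophages exposed to compounds for 24 h; MIP-1a measured by ELISA relative to DMSO. Cytotoxicity assessed in parallel cultures by sulforhodamine B total-protein staining at 560 nm.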
# CD69, CD69 (gene 969) = test: BSK_IMphg_CD69: BioMAP Diversity Plus: IMphg Assay for CD69 Biomarker Activity (AID 2284257); settings: primary human endothelial cells with macrophages
# In short: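 Human venular endothelial cells co-cultured with macrophages; CD69 quantified by ELISA 24 h after compound addition. Activity fitted in the positive direction relative to DMSO baseline; cytotoxicity tracked in parallel cultures via SRB total-protein staining.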
# [3] = read-out: Eotaxin 3, CCL26 (gene 10344); test: BSK_BF4T_Eotaxin3: BioMAP Diversity Plus: BF4T Assay for Eotaxin 3 Biomarker Activity (AID 2284258); settings: primary human bronchial epithelial cells with fibroblasts
# In short: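 Co-culture of human bronchial epithelial cells and dermal fibroblasts, exposed to chemicals for 24 h versus DMSO. Eotaxin-3 quantified by ELISA; cytotoxicity checked in parallel cultures by sulforhodamine B total-protein staining.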
# [4] = read-out: Monocyte Chemoattractant Protein-1 (MCP1), CCL2 (gene 6347); test: BSK_BF4T_MCP1: BioMAP Diversity Plus: BF4T Assay for Monocyte Chemoattractant Protein-1 (MCP1) Biomarker Activity (AID 2284259); settings: primary human bronchial epithelial cells with fibroblasts
# In short: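 Co-culture of bronchial epithelial cells and dermal fibroblasts dosed with chemical; MCP-1 measured by ELISA 24 h later. Activity fitted in positive direction versus DMSO; cytotoxicity checked by SRB staining in parallel cultures.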
# [5] = read-out: Intercellular Adhesion Molecule 1 (ICAM1), ICAM1 (gene 3383); test: BSK_BF4T_ICAM1: BioMAP Diversity Plus: BF4T Assay for Intercellular Adhesion Molecule 1 (ICAM1) Biomarker Activity (AID 2284260); settings: primary human bronchial epithelial cells with fibroblasts
# In short: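 Co-culture of human bronchial epithelial cells and dermal fibroblasts exposed 24 h to chemical; cell-surface ICAM-1 quantified by ELISA. Parallel SRB total-protein staining assessed cytotoxicity; activity fitted relative to DMSO.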
# CD90, THY1 (gene 7070) = test: BSK_BF4T_CD90: BioMAP Diversity Plus: BF4T Assay for CD90 Biomarker Activity (AID 2284262); settings: primary human bronchial epithelial cells with fibroblasts
# In short: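 Co-culture of human bronchial epithelial cells and dermal fibroblasts, 24 h compound exposure. Cell-surface CD90 measured by ELISA relative to DMSO; parallel SRB total-protein staining for cytotoxicity.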
# [6] = read-out: Interleukin-1 alpha (IL1a), IL1A (gene 3552); test: BSK_BF4T_IL1a: BioMAP Diversity Plus: BF4T Assay for Interleukin-1 alpha (IL1a) Biomarker Activity (AID 2284264); settings: primary human bronchial epithelial cells with fibroblasts
# In short: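 Human bronchial epithelial cells co-cultured with dermal fibroblasts, dosed and read at 24 h. Secreted/surface IL-1α quantified by ELISA; gain-of-signal fitted relative to DMSO baseline. Parallel SRB total-protein staining tracked cytotoxicity.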
# KRT18 (gene 3875) = test: BSK_BF4T_Keratin818: BioMAP Diversity Plus: BF4T Assay for Keratin 818 Biomarker Activity (AID 2284266); settings: primary human bronchial epithelial cells with fibroblasts
# In short: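 Co-culture of human bronchial epithelial cells and dermal fibroblasts, chemical exposure 24 h. Keratin 8/18 measured by ELISA; positive-direction fit vs DMSO. SRB total protein run in parallel cultures for cytotoxicity.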
# [7] = read-out: Matrix Metallopeptidase 1 (MMP1), MMP1 (gene 4312); test: BSK_BF4T_MMP1: BioMAP Diversity Plus: BF4T Assay for Matrix Metallopeptidase 1 (MMP1) Biomarker Activity (AID 2284270); settings: primary human bronchial epithelial cells with fibroblasts
# In short: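 Co-culture of human bronchial epithelial cells and dermal fibroblasts; MMP-1 levels measured by ELISA 24 hours after chemical dosing, relative to DMSO. Cytotoxicity checked in parallel cultures by SRB total-protein staining.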
# [8] = read-out: Matrix Metallopeptidase 3 (MMP3), MMP3 (gene 4314); test: BSK_BF4T_MMP3: BioMAP Diversity Plus: BF4T Assay for Matrix Metallopeptidase 3 (MMP3) Biomarker Activity (AID 2284271); settings: primary human bronchial epithelial cells with fibroblasts
# In short: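 Co-culture of human bronchial epithelial cells and dermal fibroblasts dosed 24 h; MMP-3 measured by ELISA, positive-direction fit versus DMSO. Cytotoxicity tracked by SRB total-protein staining (560 nm) in parallel cultures.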
# [9] = read-out: Tissue plasminogen activator (tPA), PLAT (gene 5327); test: BSK_BF4T_tPA: BioMAP Diversity Plus: BF4T Assay for Tissue plasminogen activator (tPA) Biomarker Activity (AID 2284272); settings: primary human bronchial epithelial cells with fibroblasts
# In short: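 tPA level quantified by ELISA at 24 h post-treatment in bronchial epithelial/dermal fibroblast co-cultures, gain of signal scored against DMSO baseline. Parallel cultures stained with 0.1% SRB (560 nm) to flag overt cytotoxicity.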
# [10] = read-out: Plasminogen Activator Inhibitor-1 (PAI1), SERPINE1 (gene 5054); test: BSK_BF4T_PAI1: BioMAP Diversity Plus: BF4T Assay for Plasminogen Activator Inhibitor-1 (PAI1) Biomarker Activity (AID 2284273); settings: primary human bronchial epithelial cells with fibroblasts
# In short: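 Co-culture of human bronchial epithelial cells and dermal fibroblasts exposed to compound for 24 h. PAI-1 measured by ELISA; activity fitted in positive direction versus DMSO. Parallel SRB staining assessed overt cytotoxicity.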
# [11] = BSK_BF4T_SRB: Viability Assessment in the BioMAP Diversity Plus: BF4T Assay (AID 2284274); settings: primary human bronchial epithelial cells with fibroblasts
# In short: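 Co-culture of human bronchial epithelial cells and dermal fibroblasts (BioMAP BF4T) exposed 24 h. Total protein by sulforhodamine B staining (0.1% SRB after 10% TCA fixation, 560 nm) in parallel cultures; fitted vs DMSO.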
# [12] = read-out: urokinase Plasminogen Activator (uPA), PLAU (gene 5328); test: BSK_BF4T_uPA: BioMAP Diversity Plus: BF4T Assay for urokinase Plasminogen Activator (uPA) Biomarker Activity (AID 2284275); settings: primary human bronchial epithelial cells with fibroblasts
# In short: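 Co-culture of human bronchial epithelial cells and dermal fibroblasts; uPA quantified by ELISA 24 hours after dosing, fitted relative to DMSO. Parallel SRB total-protein staining assessed overt cytotoxicity.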
# [13] = read-out: Matrix Metallopeptidase 9 (MMP9), MMP9 (gene 4318); test: BSK_BF4T_MMP9: BioMAP Diversity Plus: BF4T Assay for Matrix Metallopeptidase 9 (MMP9) Biomarker Activity (AID 2284276); settings: primary human bronchial epithelial cells with fibroblasts
# In short: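 Co-culture of human bronchial epithelial cells and dermal fibroblasts dosed for 24 h; MMP-9 quantified by ELISA and fitted upward versus DMSO. Cytotoxicity monitored in parallel cultures by SRB total-protein staining at the biomarker time point.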
# [14] = read-out: Vascular cell adhesion molecule 1 (VCAM1), VCAM1 (gene 7412); test: BSK_IMphg_VCAM1: BioMAP Diversity Plus: IMphg Assay for Vascular cell adhesion molecule 1 (VCAM1) Biomarker Activity (AID 2284286); settings: primary human endothelial cells with macrophages
# In short: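 Human venular endothelial cells co-cultured with macrophages; VCAM-1 quantified by ELISA 24 h after dosing, fitted in the positive direction against DMSO. Cytotoxicity was checked in parallel cultures by SRB total-protein staining (0.1% SRB after 10% TCA fixation, 560 nm).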
# CD40, CD40 (gene 958) = test: BSK_IMphg_CD40: BioMAP Diversity Plus: IMphg Assay for CD40 Biomarker Activity (AID 2284288); settings: primary human endothelial cells with macrophages
# In short: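 Venular endothelial cells co-cultured with macrophages (human primary), CD40 measured by ELISA 24 h after dosing. Positive-direction fit vs DMSO baseline; cytotoxicity tracked by SRB total-protein staining in parallel cultures.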
# [15] = read-out: E-selectin (Homo sapiens) (UniProt P16581); test: BSK_IMphg_ESelectin: BioMAP Diversity Plus: IMphg Assay for Eselectin Biomarker Activity (AID 2284291); settings: primary human endothelial cells with macrophages
# In short: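 Human venular endothelial cell–macrophage co-culture, E-selectin measured by ELISA 24 h after chemical dosing. Signal fitted in the positive direction against DMSO as negative control and baseline.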
# [16] = BSK_IMphg_SRB: Viability Assessment in the BioMAP Diversity Plus: IMphg Assay (AID 2284292); settings: primary human endothelial cells with macrophages;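 also: measured one day after compound addition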
# In short: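 Human venular endothelial cells with macrophages, 24 h after chemical dosing; total protein by 0.1% SRB staining after 10% TCA fixation, read at 560 nm. Positive-direction fitting versus DMSO baseline.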
# E-selectin (Homo sapiens), sequence (P16581 whole entry, looked up): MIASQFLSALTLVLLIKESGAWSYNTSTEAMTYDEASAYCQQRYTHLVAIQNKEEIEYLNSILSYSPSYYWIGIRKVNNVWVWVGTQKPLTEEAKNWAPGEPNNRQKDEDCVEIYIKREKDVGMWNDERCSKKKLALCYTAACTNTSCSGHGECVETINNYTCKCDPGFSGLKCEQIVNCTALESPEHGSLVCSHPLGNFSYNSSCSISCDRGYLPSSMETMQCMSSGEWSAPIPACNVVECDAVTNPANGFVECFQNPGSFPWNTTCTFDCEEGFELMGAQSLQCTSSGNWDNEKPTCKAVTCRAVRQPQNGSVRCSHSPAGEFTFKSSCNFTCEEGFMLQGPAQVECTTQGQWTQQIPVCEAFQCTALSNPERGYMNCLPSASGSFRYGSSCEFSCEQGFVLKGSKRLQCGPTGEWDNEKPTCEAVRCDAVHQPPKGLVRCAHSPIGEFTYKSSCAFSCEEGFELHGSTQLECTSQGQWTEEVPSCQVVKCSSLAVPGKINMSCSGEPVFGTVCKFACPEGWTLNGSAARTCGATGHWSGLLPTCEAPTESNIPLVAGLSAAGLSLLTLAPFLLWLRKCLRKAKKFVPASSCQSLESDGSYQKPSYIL
smiles,measurement,setting,value
OC(C(F)(F)F)(C(F)(F)F)C(O)(C(F)(F)F)C(F)(F)F,AC50,[1],22.4 µM (active) and 22.6 µM (active)
same,AC50,[2],7.09 µM (active) and 53.2 µM (active)
same,AC50,"CD69, CD69 (gene 969)",18.7 µM (active) and 24.2 µM (active)
same,AC50,[3],15.7 µM (active) and 8.93 µM (active)
same,outcome,[4],inactive
same,outcome,[5],inactive
same,outcome,"CD90, THY1 (gene 7070)",inactive
same,outcome,[6],inactive
same,outcome,KRT18 (gene 3875),inactive
same,outcome,[7],inactive
same,outcome,[8],inactive
same,outcome,[9],inactive
same,AC50,[10],14.4 µM (active) and 8.31 µM (active)
same,outcome,[11],inactive
same,outcome,[12],inactive
same,outcome,[13],inactive
same,AC50,[14],23.6 µM (active) and 22.1 µM (active)
same,AC50,"CD40, CD40 (gene 958)",23 µM (active) and 21.1 µM (active)
same,AC50,[15],22 µM (active) and 30 µM (active)
same,AC50,[16],34.1 µM (active) and 34.8 µM (active)
